# According to PMC11062922 (Nature Chemical Biology, 2023):
# Where two headings read alike, the source gives them in different places.
# What was measured:
# Conditions in all cases: read-out: apparent Kd, n = 1
# MAP2K1 = test system: MAP2K1
# MAP3K5 = test system: MAP3K5
# MAPK10 = test system: MAPK10
# [1] = compound concentrations:100 nM and 1000 nM (sheet 'Lestaurtinib' of Supplementary Table 1),run:Lestaurtinib_02765_R3,Plate:MR026
# [2] = compound concentrations:100 nM and 1000 nM (sheet 'Lestaurtinib' of Supplementary Table 1),run:Lestaurtinib_02766_R3,Plate:MR027
# [3] = compound concentrations:100 nM and 1000 nM (sheet 'Lestaurtinib' of Supplementary Table 1),run:Lestaurtinib_02768_R3,Plate:MR028
# [4] = compound concentrations:100 nM and 1000 nM (sheet 'Lestaurtinib' of Supplementary Table 1),run:Lestaurtinib_02795_R2,Plate:MR022
# [5] = compound concentrations:100 nM and 1000 nM (sheet 'Lestaurtinib' of Supplementary Table 1),run:Lestaurtinib_03172_R3,Plate:MR031
# [6] = compound concentrations:100 nM and 1000 nM (sheet 'Lestaurtinib' of Supplementary Table 1),run:Lestaurtinib_03260_R1,Plate:MR033
# [7] = compound concentrations:100 nM and 1000 nM (sheet 'Lestaurtinib' of Supplementary Table 1),run:Lestaurtinib_03260_R3,Plate:MR033
# [8] = compound concentrations:100 nM and 1000 nM (sheet 'Lestaurtinib' of Supplementary Table 1),run:Lestaurtinib_02367_R1,Plate:MR003
# [9] = compound concentrations:100 nM and 1000 nM (sheet 'Lestaurtinib' of Supplementary Table 1),run:Lestaurtinib_02407_R1,Plate:MR005
# [10] = compound concentrations:100 nM and 1000 nM (sheet 'Lestaurtinib' of Supplementary Table 1),run:Lestaurtinib_02407_R2,Plate:MR005
# [11] = compound concentrations:100 nM and 1000 nM (sheet 'Lestaurtinib' of Supplementary Table 1),run:Lestaurtinib_02422_R2,Plate:MR006
# [12] = compound concentrations:100 nM and 1000 nM (sheet 'Lestaurtinib' of Supplementary Table 1),run:Lestaurtinib_02437_R1,Plate:MR007
# [13] = compound concentrations:100 nM and 1000 nM (sheet 'Lestaurtinib' of Supplementary Table 1),run:Lestaurtinib_02437_R2,Plate:MR007
# [14] = compound concentrations:100 nM and 1000 nM (sheet 'Lestaurtinib' of Supplementary Table 1),run:Lestaurtinib_02473_R1,Plate:MR010
# [15] = compound concentrations:100 nM and 1000 nM (sheet 'Lestaurtinib' of Supplementary Table 1),run:Lestaurtinib_02473_R2,Plate:MR010
# [16] = compound concentrations:100 nM and 1000 nM (sheet 'Lestaurtinib' of Supplementary Table 1),run:Lestaurtinib_02473_R3,Plate:MR010
# [17] = compound concentrations:100 nM and 1000 nM (sheet 'Lestaurtinib' of Supplementary Table 1),run:Lestaurtinib_02482_R1,Plate:MR011
# [18] = compound concentrations:100 nM and 1000 nM (sheet 'Lestaurtinib' of Supplementary Table 1),run:Lestaurtinib_02482_R2,Plate:MR011
# [19] = compound concentrations:100 nM and 1000 nM (sheet 'Lestaurtinib' of Supplementary Table 1),run:Lestaurtinib_02487_R1,Plate:MR012
# [20] = compound concentrations:100 nM and 1000 nM (sheet 'Lestaurtinib' of Supplementary Table 1),run:Lestaurtinib_02566_R1,Plate:MR014
substance,measurement,setting,value
Lestaurtinib,potency estimated from few doses,"MAP2K1; compound concentrations:100 nM and 1000 nM (sheet 'Lestaurtinib' of Supplementary Table 1),run:Lestaurtinib_02741_R3,Plate:MR023",1320 nM
same,potency estimated from few doses,"MAP2K1; compound concentrations:100 nM and 1000 nM (sheet 'Lestaurtinib' of Supplementary Table 1),run:Lestaurtinib_02748_R1,Plate:MR024",1440 nM
same,potency estimated from few doses,"MAP2K1; compound concentrations:100 nM and 1000 nM (sheet 'Lestaurtinib' of Supplementary Table 1),run:Lestaurtinib_02748_R3,Plate:MR024",1400 nM
same,potency estimated from few doses,"MAP2K1; compound concentrations:100 nM and 1000 nM (sheet 'Lestaurtinib' of Supplementary Table 1),run:Lestaurtinib_02752_R2,Plate:MR025",1510 nM
same,potency estimated from few doses,"MAP2K1; compound concentrations:100 nM and 1000 nM (sheet 'Lestaurtinib' of Supplementary Table 1),run:Lestaurtinib_02765_R2,Plate:MR026",1620 nM
same,potency estimated from few doses,MAP2K1; [1],1670 nM
same,potency estimated from few doses,"MAP2K1; compound concentrations:100 nM and 1000 nM (sheet 'Lestaurtinib' of Supplementary Table 1),run:Lestaurtinib_02766_R1,Plate:MR027",964 nM
same,potency estimated from few doses,MAP2K1; [2],1540 nM
same,potency estimated from few doses,MAP2K1; [3],2210 nM
same,potency estimated from few doses,MAP2K1; [4],771 nM
same,potency estimated from few doses,"MAP2K1; compound concentrations:100 nM and 1000 nM (sheet 'Lestaurtinib' of Supplementary Table 1),run:Lestaurtinib_02802_R1,Plate:MR029",1900 nM
same,potency estimated from few doses,"MAP2K1; compound concentrations:100 nM and 1000 nM (sheet 'Lestaurtinib' of Supplementary Table 1),run:Lestaurtinib_02896_R1,Plate:MR030",803 nM
same,potency estimated from few doses,MAP2K1; [5],823 nM
same,potency estimated from few doses,"MAP2K1; compound concentrations:100 nM and 1000 nM (sheet 'Lestaurtinib' of Supplementary Table 1),run:Lestaurtinib_03252_R1,Plate:MR032",1540 nM
same,potency estimated from few doses,MAP2K1; [6],1210 nM
same,potency estimated from few doses,MAP2K1; [7],2310 nM
same,potency estimated from few doses,"MAP3K5; compound concentrations:100 nM and 1000 nM (sheet 'Lestaurtinib' of Supplementary Table 1),run:Lestaurtinib_02364_R1,Plate:MR002",938 nM
same,potency estimated from few doses,MAP3K5; [8],1240 nM
same,potency estimated from few doses,"MAP3K5; compound concentrations:100 nM and 1000 nM (sheet 'Lestaurtinib' of Supplementary Table 1),run:Lestaurtinib_02381_R1,Plate:MR004",987 nM
same,potency estimated from few doses,"MAP3K5; compound concentrations:100 nM and 1000 nM (sheet 'Lestaurtinib' of Supplementary Table 1),run:Lestaurtinib_02381_R2,Plate:MR004",926 nM
same,potency estimated from few doses,"MAP3K5; compound concentrations:100 nM and 1000 nM (sheet 'Lestaurtinib' of Supplementary Table 1),run:Lestaurtinib_02381_R3,Plate:MR004",826 nM
same,potency estimated from few doses,MAP3K5; [9],1600 nM
same,potency estimated from few doses,MAP3K5; [10],1350 nM
same,potency estimated from few doses,MAP3K5; [11],1150 nM
same,potency estimated from few doses,MAP3K5; [12],1460 nM
same,potency estimated from few doses,MAP3K5; [13],983 nM
same,potency estimated from few doses,"MAP3K5; compound concentrations:100 nM and 1000 nM (sheet 'Lestaurtinib' of Supplementary Table 1),run:Lestaurtinib_02438_R2,Plate:MR008",1370 nM
same,potency estimated from few doses,"MAP3K5; compound concentrations:100 nM and 1000 nM (sheet 'Lestaurtinib' of Supplementary Table 1),run:Lestaurtinib_02438_R3,Plate:MR008",1530 nM
same,potency estimated from few doses,"MAP3K5; compound concentrations:100 nM and 1000 nM (sheet 'Lestaurtinib' of Supplementary Table 1),run:Lestaurtinib_02443_R1,Plate:MR009",1310 nM
same,potency estimated from few doses,"MAP3K5; compound concentrations:100 nM and 1000 nM (sheet 'Lestaurtinib' of Supplementary Table 1),run:Lestaurtinib_02443_R2,Plate:MR009",1410 nM
same,potency estimated from few doses,MAP3K5; [14],969 nM
same,potency estimated from few doses,MAP3K5; [15],1430 nM
same,potency estimated from few doses,MAP3K5; [16],858 nM
same,potency estimated from few doses,MAP3K5; [17],1460 nM
same,potency estimated from few doses,MAP3K5; [18],1890 nM
same,potency estimated from few doses,MAP3K5; [19],1210 nM
same,potency estimated from few doses,MAP3K5; [20],946 nM
same,potency estimated from few doses,"MAP3K5; compound concentrations:100 nM and 1000 nM (sheet 'Lestaurtinib' of Supplementary Table 1),run:Lestaurtinib_02572_R3,Plate:MR015",1620 nM
same,potency estimated from few doses,"MAP3K5; compound concentrations:100 nM and 1000 nM (sheet 'Lestaurtinib' of Supplementary Table 1),run:Lestaurtinib_02577_R1,Plate:MR016",1360 nM
same,potency estimated from few doses,"MAP3K5; compound concentrations:100 nM and 1000 nM (sheet 'Lestaurtinib' of Supplementary Table 1),run:Lestaurtinib_02584_R2,Plate:MR017",1300 nM
same,potency estimated from few doses,"MAP3K5; compound concentrations:100 nM and 1000 nM (sheet 'Lestaurtinib' of Supplementary Table 1),run:Lestaurtinib_02584_R3,Plate:MR017",1360 nM
same,potency estimated from few doses,"MAP3K5; compound concentrations:100 nM and 1000 nM (sheet 'Lestaurtinib' of Supplementary Table 1),run:Lestaurtinib_02601_R1,Plate:MR018",1700 nM
same,potency estimated from few doses,"MAP3K5; compound concentrations:100 nM and 1000 nM (sheet 'Lestaurtinib' of Supplementary Table 1),run:Lestaurtinib_02601_R2,Plate:MR018",1460 nM
same,potency estimated from few doses,"MAP3K5; compound concentrations:100 nM and 1000 nM (sheet 'Lestaurtinib' of Supplementary Table 1),run:Lestaurtinib_02606_R1,Plate:MR019",1440 nM
same,potency estimated from few doses,"MAP3K5; compound concentrations:100 nM and 1000 nM (sheet 'Lestaurtinib' of Supplementary Table 1),run:Lestaurtinib_02606_R3,Plate:MR019",1350 nM
same,potency estimated from few doses,"MAP3K5; compound concentrations:100 nM and 1000 nM (sheet 'Lestaurtinib' of Supplementary Table 1),run:Lestaurtinib_02624_R1,Plate:MR020",1440 nM
same,potency estimated from few doses,"MAP3K5; compound concentrations:100 nM and 1000 nM (sheet 'Lestaurtinib' of Supplementary Table 1),run:Lestaurtinib_02624_R2,Plate:MR020",998 nM
same,potency estimated from few doses,"MAP3K5; compound concentrations:100 nM and 1000 nM (sheet 'Lestaurtinib' of Supplementary Table 1),run:Lestaurtinib_02724_R1,Plate:MR021",998 nM
same,potency estimated from few doses,"MAP3K5; compound concentrations:100 nM and 1000 nM (sheet 'Lestaurtinib' of Supplementary Table 1),run:Lestaurtinib_02741_R1,Plate:MR023",916 nM
same,potency estimated from few doses,"MAP3K5; compound concentrations:100 nM and 1000 nM (sheet 'Lestaurtinib' of Supplementary Table 1),run:Lestaurtinib_02765_R1,Plate:MR026",1490 nM
same,potency estimated from few doses,MAP3K5; [1],1830 nM
same,potency estimated from few doses,"MAP3K5; compound concentrations:100 nM and 1000 nM (sheet 'Lestaurtinib' of Supplementary Table 1),run:Lestaurtinib_02766_R2,Plate:MR027",1150 nM
same,potency estimated from few doses,MAP3K5; [2],942 nM
same,potency estimated from few doses,"MAP3K5; compound concentrations:100 nM and 1000 nM (sheet 'Lestaurtinib' of Supplementary Table 1),run:Lestaurtinib_02768_R1,Plate:MR028",1150 nM
same,potency estimated from few doses,MAP3K5; [3],923 nM
same,potency estimated from few doses,MAP3K5; [4],1340 nM
same,potency estimated from few doses,"MAP3K5; compound concentrations:100 nM and 1000 nM (sheet 'Lestaurtinib' of Supplementary Table 1),run:Lestaurtinib_02802_R3,Plate:MR029",687 nM
same,potency estimated from few doses,"MAP3K5; compound concentrations:100 nM and 1000 nM (sheet 'Lestaurtinib' of Supplementary Table 1),run:Lestaurtinib_03172_R1,Plate:MR031",1310 nM
same,potency estimated from few doses,MAP3K5; [5],1570 nM
same,potency estimated from few doses,MAP3K5; [6],1750 nM
same,potency estimated from few doses,"MAP3K5; compound concentrations:100 nM and 1000 nM (sheet 'Lestaurtinib' of Supplementary Table 1),run:Lestaurtinib_03260_R2,Plate:MR033",1460 nM
same,potency estimated from few doses,MAP3K5; [7],1580 nM
same,potency estimated from few doses,"MAPK10; compound concentrations:100 nM and 1000 nM (sheet 'Lestaurtinib' of Supplementary Table 1),run:Lestaurtinib_02339_R2,Plate:MR001",617 nM
same,potency estimated from few doses,"MAPK10; compound concentrations:100 nM and 1000 nM (sheet 'Lestaurtinib' of Supplementary Table 1),run:Lestaurtinib_02339_R3,Plate:MR001",1150 nM
same,potency estimated from few doses,"MAPK10; compound concentrations:100 nM and 1000 nM (sheet 'Lestaurtinib' of Supplementary Table 1),run:Lestaurtinib_02364_R2,Plate:MR002",618 nM
same,potency estimated from few doses,"MAPK10; compound concentrations:100 nM and 1000 nM (sheet 'Lestaurtinib' of Supplementary Table 1),run:Lestaurtinib_02364_R3,Plate:MR002",801 nM
same,potency estimated from few doses,MAPK10; [8],1620 nM
same,potency estimated from few doses,"MAPK10; compound concentrations:100 nM and 1000 nM (sheet 'Lestaurtinib' of Supplementary Table 1),run:Lestaurtinib_02367_R3,Plate:MR003",623 nM
same,potency estimated from few doses,MAPK10; [9],932 nM
same,potency estimated from few doses,MAPK10; [10],763 nM
same,potency estimated from few doses,"MAPK10; compound concentrations:100 nM and 1000 nM (sheet 'Lestaurtinib' of Supplementary Table 1),run:Lestaurtinib_02407_R3,Plate:MR005",1460 nM
same,potency estimated from few doses,"MAPK10; compound concentrations:100 nM and 1000 nM (sheet 'Lestaurtinib' of Supplementary Table 1),run:Lestaurtinib_02422_R1,Plate:MR006",575 nM
same,potency estimated from few doses,MAPK10; [11],964 nM
same,potency estimated from few doses,"MAPK10; compound concentrations:100 nM and 1000 nM (sheet 'Lestaurtinib' of Supplementary Table 1),run:Lestaurtinib_02422_R3,Plate:MR006",609 nM
same,potency estimated from few doses,MAPK10; [12],865 nM
same,potency estimated from few doses,MAPK10; [13],838 nM
same,potency estimated from few doses,"MAPK10; compound concentrations:100 nM and 1000 nM (sheet 'Lestaurtinib' of Supplementary Table 1),run:Lestaurtinib_02443_R3,Plate:MR009",798 nM
same,potency estimated from few doses,MAPK10; [14],970 nM
same,potency estimated from few doses,MAPK10; [15],755 nM
same,potency estimated from few doses,MAPK10; [16],882 nM
same,potency estimated from few doses,MAPK10; [17],469 nM
same,potency estimated from few doses,MAPK10; [18],898 nM
same,potency estimated from few doses,"MAPK10; compound concentrations:100 nM and 1000 nM (sheet 'Lestaurtinib' of Supplementary Table 1),run:Lestaurtinib_02482_R3,Plate:MR011",612 nM
same,potency estimated from few doses,MAPK10; [19],798 nM
same,potency estimated from few doses,"MAPK10; compound concentrations:100 nM and 1000 nM (sheet 'Lestaurtinib' of Supplementary Table 1),run:Lestaurtinib_02487_R2,Plate:MR012",744 nM
same,potency estimated from few doses,MAPK10; [20],712 nM
